About 1,000 (0.29%) of roughly 340,000 compounds were called active. Rule as the data show it: inconclusive = inhibition above about 29% without an active follow-up result; inactive = below that. Not all results are given here. Entries with a potency or affinity are not part of this list.
Target: Genome polyprotein (Dengue virus type 2 (strain 16681-PDK53)) (UniProt P29991)
Test: Dengue-2 NS5 methyltransferase inhibitors, primary screen, biochemical, confirmation dose response (AID 588689)
Details: Dengue-2 NS5 methyltransferase capping enzyme assay, at 25 µM, stronger effect = higher value
[1] = measured here: pilot screen replicate inhibition

| Structure (SMILES) | inhibition | inhibition [1] |
| --- | --- | --- |
| COc1cccc(NC(=S)N2CCC(c3ccc(C)cc3)C2)c1 (stereo unspecified) | -1.96% (inactive) |  |
| COc1ccc(CCNC(=O)c2nnn(CC(=O)Nc3c(C)cc(C)cc3C)c2N)cc1OC | -7.1% (inactive) |  |
| COc1ccc(NC(=O)c2ccc(COCC(F)(F)F)cc2)cc1OC | -2.91% (inactive) |  |
| COc1cc(C(O)C(=O)O)ccc1O (stereo unspecified) | -7.33% (inactive) |  |
| COc1cc(NC(=O)c2ccc(COCC(F)(F)F)o2)cc(OC)c1OC | 0% (inactive) |  |
| CC1(C)CC(=O)C(C(c2ccccc2F)C2C(=O)CC(C)(C)CC2=O)C(=O)C1 | 22.6% (inactive) |  |
| CCOc1ccc(CC(=O)C2C(=O)CC(C)(C)CC2=O)cc1OCC | -13.1% (inactive) |  |
| COc1ccc(N2C(=O)CC(C)(C)CC2=O)cc1OC | 0% (inactive) |  |
| COc1cc(C(C2C(=O)CC(C)(C)CC2=O)C2C(=O)CC(C)(C)CC2=O)ccc1OC(C)=O | -2.35% (inactive) |  |
| O=C(/C=C1\SC(=O)NC1=O)Nc1ccc(F)cc1 | 0% (inactive) |  |
| Cc1cc(Br)ccc1NC(=O)CNC(=O)CSc1n[nH]c(N)n1 | -4.68% (inactive) |  |
| O=C(COC(=O)c1cc(Cl)ccc1O)Nc1cc(C(F)(F)F)ccc1N1CCOCC1 | -3.11% (inactive) |  |
| CCCN1Cc2cccc(C(=O)NCCc3cccc(C)c3)c2C1=O | 3.25% (inactive) |  |
| COc1cc(C2CC(=O)OC3=C2C(=O)CC(C)(C)C3)cc(OC)c1OC (stereo unspecified) | 2.26% (inactive) |  |
| COc1cc(NC2=CC(=O)CC(C)(C)C2)cc(OC)c1OC | 1.61% (inactive) |  |
| CCOc1ccc(S(=O)(=O)NC(C)(C)C)cc1-c1nc2c(C(C)(C)C)nn(C)c2c(=O)[nH]1 | -2.73% (inactive) |  |
| Cc1cc[n+](-c2ccccc2)c2ccccc12 | -10.7% (inactive) |  |
| O=C(CSCc1c(F)cccc1Cl)NCc1ccco1 | -1.37% (inactive) |  |
| CCN(CC)S(=O)(=O)c1ccc(C(=O)NCC2CCCCC2)cc1 | 2.49% (inactive) |  |
| O=C(Nc1ccc(F)cc1)c1cc2cc(Cl)ccc2[nH]1 | 1.32% (inactive) |  |
| COc1ccc(-c2ccc(SCC(=O)N3CC(=O)Nc4ccccc43)nn2)cc1 | -4.15% (inactive) |  |
| CCn1cc(/C=C/C(=O)NCc2c(C)nn(C)c2C)cn1 | -7.26% (inactive) |  |
| O=C1NC(=O)/C(=C/c2cccc(O)c2)N1 | 1.96% (inactive) |  |
| Cc1ccc(OCCN2C(=O)c3ccccc3C2=O)c(C)c1 | 1.61% (inactive) |  |

| Structure (SMILES) | inhibition | inhibition [1] |
| --- | --- | --- |
| C(=N\n1cnnc1)/c1cccc(OCCOc2ccccc2)c1 | -9.55% (inactive) |  |
| O=C1NC(=S)S/C1=C\c1ccc2ccccc2c1 | -15.5% (inactive) |  |
| COc1ccccc1OCCCOc1cccc(/C=C2\SC(=O)NC2=O)c1 | -1.96% (inactive) | 6.37% |
| O=C1NC(=S)N/C1=C/c1ccc2ccccc2c1 | 5.93% (inactive) | 2.73% |
| CNC(=O)NC(=O)CSc1nc2cc(C(=O)OC)ccc2c(=O)n1-c1ccccc1 | -2.77% (inactive) |  |
| COc1ccc2nc(C)cc(SCC(NC(C)=O)C(=O)OC(C)C)c2c1 (stereo unspecified) | 0.78% (inactive) |  |
| COc1ccccc1C(=O)Nc1ncc2c(n1)CC(c1ccco1)CC2=O (stereo unspecified) | -1.36% (inactive) |  |
| O=C(NCc1ccccn1)c1cc(S(=O)(=O)N2CCCCCC2)ccc1Cl | 1.3% (inactive) |  |
| COc1cc(C(=O)O/N=C2\C=CC(=O)C(C)=C2)cc(OC)c1OC | -39% (inactive) |  |
| Oc1ccc(/C=N/N2CCN(C3c4ccccc4-c4ccccc43)CC2)cc1 | -2.06% (inactive) |  |
| COc1ccc(N)c2c1C(=O)c1ccccc1C2=O | -1.95% (inactive) |  |
| COc1ccc(OC)c2c1CCC2=O | 0% (inactive) |  |
| CCOc1ccc(S(=O)(=O)N2CCCCC2)cc1NC(=O)C1COc2ccccc2O1 (stereo unspecified) | 1.45% (inactive) |  |
| O=C(NCc1ccccc1)c1cnc(Cl)c(Cl)c1 | -7.44% (inactive) |  |
| COC(=O)c1ccc(COc2cccnc2[N+](=O)[O-])cc1 | 0% (inactive) |  |
| O=C(N/N=C/c1cccc(Cl)c1)C1CCCC1 | 0% (inactive) |  |
| O=C(Nc1ccccc1C(=O)O)c1ccccc1 | -0.69% (inactive) |  |
| O=C(Nc1ccccc1C(=O)Nc1ccccc1C(=O)O)c1ccccc1 | 2.59% (inactive) |  |
| Cc1ccc(C(=O)Nc2ccccc2C(=O)O)cc1S(=O)(=O)Nc1ccccc1 | 3.97% (inactive) |  |
| O=C(Nc1ccccc1C(=O)O)c1cccc(F)c1 | 3.35% (inactive) |  |
| Cc1ccc(C(=O)Nc2ccc(O)cc2C(=O)O)cc1 | -8.03% (inactive) |  |
| O=C(Nc1ccccc1C(=O)O)c1cccc(S(=O)(=O)Nc2ccc(Br)cc2)c1 | 22.4% (inactive) |  |
| Cc1cccc(C(=O)Nc2ccc(O)cc2C(=O)O)c1 | 14.3% (inactive) |  |
| CC(=O)Nc1cccc(C(=O)Nc2ccccc2C(=O)O)c1 | 3.9% (inactive) |  |

| Structure (SMILES) | inhibition | inhibition [1] |
| --- | --- | --- |
| Cc1cccc(N(CC(O)CN2CCOCC2)S(=O)(=O)c2ccccc2)c1 (stereo unspecified) | 0% (inactive) |  |
| Cc1cc(-c2ccccc2N)n[nH]1 | -5.29% (inactive) |  |
| CCN(C(=O)COC(=O)c1ccccc1NCCO)c1cccc2ccccc12 | 6.52% (inactive) |  |
| COc1ccc(NC(=O)c2ccc(-c3ccccc3C(F)(F)F)o2)cc1 | -7.03% (inactive) |  |
| COc1cc(C2c3cc4c(cc3OC(NCCc3ccccc3)C2C)OCO4)cc(OC)c1OC (stereo unspecified) | -4.03% (inactive) |  |
| COc1ccc(S(N)(=O)=O)cc1C(=O)OCC(=O)Nc1sccc1C#N | -21% (inactive) |  |
| COc1ccccc1N(CC(=O)NCCSc1ccccc1)S(=O)(=O)c1ccccc1 | -5.79% (inactive) |  |
| O=C(CSc1ncn[nH]1)N1N=C2/C(=C/c3ccco3)CCCC2C1c1ccco1 (stereo unspecified) | -4.57% (inactive) |  |
| Cc1ccccc1C(=O)Nc1nnc(SC(C)C)s1 | -3.88% (inactive) |  |
| Cc1ccc(-n2nc3c(=O)n(CC(=O)NCCCc4ccccc4)nc(C)c3c2C)cc1 | -3.57% (inactive) |  |
| CC(C)(C)OC(=O)N1CCCC(C(=O)CC#N)C1 (stereo unspecified) | -13.4% (inactive) |  |
| CC1/C(=N/O)CC(c2ccccc2)NC1c1ccccc1 (stereo unspecified) | 3.42% (inactive) |  |
| COCCNc1nc(NCc2ccccc2)c2cnn(C)c2n1 | -7.24% (inactive) |  |
| CN(C)CCCN1CC(=O)N2[C@@H](Cc3c([nH]c4ccccc34)C2(C)C)C1=O | 5.89% (inactive) |  |
| COc1ccc(CCC(=O)Nc2sc(C(=O)N(C)C)c(C)c2C#N)cc1 | 2.58% (inactive) |  |
| COc1ccc(Nc2ccc(C(=O)O)cc2[N+](=O)[O-])cc1 | 3.64% (inactive) |  |
| Cc1ccc(Nc2ccc(C(=O)O)cc2[N+](=O)[O-])cc1 | 17% (inactive) |  |
| COc1ccc(C(C)=O)cc1COC(=O)CNC(=O)C1CCCCC1 | 10.9% (inactive) |  |
| Cc1cccc(-c2nnc(SCC3CNC(=O)O3)n2-c2ccc(Cl)cc2)c1 (stereo unspecified) | -12.5% (inactive) |  |
| Cc1sc(NC(=O)C2C3C=CC(C3)C2C(=O)O)c(C(N)=O)c1-c1ccc(C(C)C)cc1 (stereo unspecified) | -5.14% (inactive) |  |
| CC(C)=C1C2CCC1C(C(=O)Nc1sc(C)c(-c3ccc(C(C)C)cc3)c1C(N)=O)C2C(=O)O (stereo unspecified) | 2.89% (inactive) |  |
| Cc1sc(NC(=O)C2CCCCC2C(=O)O)c(C(N)=O)c1-c1ccccc1 (stereo unspecified) | -2.08% (inactive) |  |
| Cc1sc(NC(=O)C2C3CCC(C3)C2C(=O)O)c(C(N)=O)c1-c1ccc(C(C)(C)C)cc1 (stereo unspecified) | 7.13% (inactive) |  |
| COc1ccc(NC(=O)CN2CCN(S(=O)(=O)N(C)C)CC2)cc1 | 2.61% (inactive) | 3.63% |

| Structure (SMILES) | inhibition | inhibition [1] |
| --- | --- | --- |
| Cc1c(C(=O)c2ccc(Cl)c(Cl)c2)cnc2cc3c(cc12)OCO3 | 0.78% (inactive) |  |
| Nc1c(C(=O)O)sc2nc(-c3ccccc3)cc(-c3ccc(F)cc3)c12 | -4.6% (inactive) |  |
| Nc1c(C(=O)O)sc2nc(-c3ccccc3)cc(-c3ccccc3)c12 | -27% (inactive) |  |
| CCOC(=O)CC1COc2ccccc2N1C(=O)c1cccc([N+](=O)[O-])c1 (stereo unspecified) | -0.68% (inactive) |  |
| CCOc1ccc(N2C(=O)CC(N(Cc3ccco3)C(=O)CCC(=O)O)C2=O)cc1 (stereo unspecified) | -7.79% (inactive) |  |
| Cc1c(C(=O)OCC(=O)NC2CC2)oc2ccc(Br)cc12 | 4.33% (inactive) |  |
| CNCc1ccccc1Sc1cc(O)ccc1O | -2.55% (inactive) |  |
| CNCc1ccccc1Sc1cccc(O)c1 | -3.83% (inactive) |  |
| Cc1cc(NC(=O)CSc2ccccn2)cc(NC(=O)CSc2ccccn2)c1 | -6.51% (inactive) |  |
| O=C1c2ccccc2C(=O)c2cc(S(=O)(=O)Nc3ccccc3)ccc21 | -0.73% (inactive) |  |
| O=C(O)c1cccc(NS(=O)(=O)c2ccc3c(c2)C(=O)c2ccccc2C3=O)c1 | 16.2% (inactive) |  |
| O=C(O)c1cccc(S(=O)(=O)Nc2ccc(-c3ccccc3)cc2)c1 | -3.98% (inactive) |  |
| O=C(O)c1ccc(F)c(S(=O)(=O)Nc2ccccc2Cl)c1 | 4.09% (inactive) |  |
| O=C(O)c1ccc(NS(=O)(=O)c2cc(Cl)ccc2Cl)cc1 | -2.78% (inactive) |  |
| O=C(O)c1ccc(Cl)c(S(=O)(=O)Nc2ccc(S(=O)(=O)N3CCCC3)cc2)c1 | -5.16% (inactive) |  |
| O=C(O)c1ccc(Cl)c(S(=O)(=O)Nc2ccccc2Cc2ccccc2)c1 | -0.83% (inactive) |  |
| O=C(O)c1cccc(NS(=O)(=O)c2ccc(Oc3ccc(S(=O)(=O)Nc4cccc(C(=O)O)c4)cc3)cc2)c1 | 13.8% (inactive) |  |
| CC1(C)C2CCC1(CS(=O)(=O)NCc1ccc(C(F)(F)F)cc1)C(=O)C2 (stereo unspecified) | -2.61% (inactive) |  |
| CCOC(=O)N1CCN(Cc2nc3ccc([N+](=O)[O-])cc3c(=O)n2-c2ccc(OC)cc2OC)CC1 | -7.83% (inactive) |  |
| Cc1ccc(C2(C)NC(=O)N(CC(=O)NNC(=O)c3cc(C)oc3C)C2=O)cc1 (stereo unspecified) | -2.16% (inactive) |  |
| CC1CC1C(=O)N(C)CC(=O)Nc1ccccc1Br (stereo unspecified) | -5.16% (inactive) |  |
